Several values for one entry are separate records, joined by “and”; a condition that tells them apart may be missing. Equal entries are not always repeated. Inconclusive results are not listed. Values without a mark were called inactive. Activity calls are given as the source filed them. The call rests on the fitted dose curve; in most records, active means well fitted activation curve with a large enough effect; inconclusive means small, poorly fitted or top-dose-only effect; inactive means no such curve, though single readings can be large or run the other way.
Potency means the concentration at half of the fitted maximal effect.

Cellular tumor antigen p53 (Homo sapiens), sequence (P04637 whole entry, looked up): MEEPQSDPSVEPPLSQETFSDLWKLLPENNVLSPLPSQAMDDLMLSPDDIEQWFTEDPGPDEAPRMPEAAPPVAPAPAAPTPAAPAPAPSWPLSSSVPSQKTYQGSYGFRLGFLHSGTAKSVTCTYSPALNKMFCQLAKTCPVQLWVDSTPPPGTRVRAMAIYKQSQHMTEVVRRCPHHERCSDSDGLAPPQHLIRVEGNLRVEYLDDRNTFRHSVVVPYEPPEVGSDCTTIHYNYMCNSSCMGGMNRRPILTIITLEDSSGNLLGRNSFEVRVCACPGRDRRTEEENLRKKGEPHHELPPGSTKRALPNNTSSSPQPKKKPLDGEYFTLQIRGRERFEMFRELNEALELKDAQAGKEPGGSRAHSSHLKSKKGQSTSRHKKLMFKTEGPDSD

The experiment concerns the target Cellular tumor antigen p53 (Homo sapiens) (UniProt P04637). As to the kind of experiment: Primary qHTS for small molecule compounds that upregulate eGFP-tagged delta133p53alpha (in N-terminal) cells. (AID 2060322). Further: nearly all actives have a fitted effect of over 75% in size.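 On activation: series mostly up to about 56 µM; 0% = DMSO vehicle and 100% = reference activator.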 The note with it: NCI-H358 eGFP-delta133p53alpha fluorescence, 24 h; activation: hits give high values. In a few lines:
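NCI-H358 cells pre-induced 24 h with 10 ng/ml doxycycline for eGFP-delta133p53alpha, plated dox-free and exposed 24 h at 37C to titrated compounds. Fixed, Hoechst-stained; gated GFP peak intensity by laser scanning cytometry, normalized to DMSO (0%) and 57.5 uM 5-azacytidine (100%).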
On the technique in general: Quantitative high-throughput screening tests each substance at several concentrations.
As for `NS(=O)(=O)c1ccc(NC(=O)CCC(=O)O)cc1`, the activation is 14.1%.

With `CCCCCCCCCCOc1cc2c(=O)c(C(=O)OCC)c[nH]c2cc1OCC`, the activation is -12.6%.

Take `CC(C)(O)CC[C@@H](O)[C@](C)(O)[C@H]1CC[C@@]2(O)C3=CC(=O)[C@@H]4C[C@@H](O)[C@@H](O)C[C@]4(C)[C@@H]3CC[C@]12C`: the activation was -14.8%.

In the case of `CCCCCCCCCCCCOCCOCCOCCOCCOCCOCCOCCOCCOCCO`, the activation is 6.21%.

For `Nc1nnnn1-c1ccccc1`, the activation is 29.9%.

Regarding `CCOC(=O)c1ccccc1O`, the activation is -2.51%.

Regarding `CCN(CC)C(=O)/C(C#N)=C/c1cc(O)c(O)c([N+](=O)[O-])c1`, the activation is -3.95%.

Regarding `Cc1[nH]c(C=C2C(=O)Nc3ccccc32)c(C)c1CCC(=O)O`, the Potency is 24.3 µM (active).

With `Nc1ccc(C(=O)NCC(=O)O)cc1`, the activation is -8.47%.

Turning to `O=C(CCCN1CCC(O)(c2ccc(Br)cc2)CC1)c1ccc(F)cc1`, the activation is 3.35%.

In the case of `CCn1cc(C(=O)O)c(=O)c2cc(F)c(N3CCNCC3)nc21`, the activation was -2.51% and 26.4%.

Consider `CCC[C@@H]1C[C@@H](C(=O)N[C@@H]([C@H]2O[C@H](SC)[C@H](O)[C@@H](O)[C@H]2O)[C@@H](C)O)N(C)C1`, for which the activation is -5.08%.

As for `NC(=O)CC[C@@H]1NC(=O)[C@H](Cc2ccccc2)NC(=O)[C@H](Cc2ccc(O)cc2)NC(=O)CCSSC[C@@H](C(=O)N2CCC[C@H]2C(=O)N[C@@H](CCCN=C(N)N)C(=O)NCC(N)=O)NC(=O)[C@H](CC(N)=O)NC1=O`, the activation is -3.35%.

With `O=C1NC(=O)C(=Cc2ccc3nccc(-c4ccncc4)c3c2)S1`, the activation is 3.34%.

As to `CC(=O)N1CCN(c2ccc(OCc3nn(C)c(C)c3-c3cccc4c(CCCOc5cc(C)c(Cl)c(C)c5)c(C(=O)O)n(Cc5cccnc5)c34)cc2)CC1`, the activation is -5.22%.

Regarding `OCc1ccccn1`, the activation was 8.37%.

As to `Cc1cc(CCCOc2c(C)cc(-c3noc(C(F)(F)F)n3)cc2C)on1`, the activation is 19.8%.

Turning to `CC(N)CCCC(C)(C)O` (stereo not given), the activation was -2.82%.

In the case of `O=c1[nH]c(=O)c2ccccc2o1`, the activation is -12.6%.

`NC1=N[C@@]2(c3cc(NC(=O)c4ccc(F)cn4)ccc3F)COC[C@@H]2CS1`: the activation is 87.4%.

In the case of `NC(=O)C(c1ccccc1)(c1ccccc1)[C@@H]1CCN(CCc2ccc3c(c2)CCO3)C1`, the Potency is 19.5 µM (active).

As to `CCCC(O)C(CC)CO` (stereo not given), the activation is 6.21%.

In the case of `Nc1ccc2c(c1)CN1C(=O)c3ccccc3C1=N2`, the Potency is 0.0601 µM (active).

As to `CC(COc1ccccc1)NC(C)C(O)c1ccc(O)cc1` (stereo not given), the activation was 18.6%.

`CCCCCCCC(=O)OCC(COC(=O)CCCCCCC)OC(=O)CCCCCCC`: the activation is -13.4%.

As for `CC1CCc2cc(F)cc3c(=O)c(C(=O)O)cn1c23` (stereo not given), the activation is 23.2%.

Consider `CC(=O)Oc1ccc(C2(c3ccc(OC(C)=O)cc3)C(=O)Nc3ccccc32)cc1`, for which the activation was -31.1%.

As for `CC[C@]1(O)C[C@@H]2CN(CCc3c([nH]c4ccccc34)[C@@](C(=O)OC)(c3cc4c(cc3OC)N(C=O)[C@@H]3C45CCN4CC=C[C@](CC)([C@H]45)[C@@H](OC(C)=O)[C@]3(O)C(=O)OC)C2)C1` (stereo not given in full), the activation was -1.44%.

Regarding `O=C(Nc1ccc([N+](=O)[O-])cc1)Nc1ccc([N+](=O)[O-])cc1`, the activation is -25.9%.

As to `Cc1cc(C)cc(OCC2CNC(=O)O2)c1` (stereo not given), the activation is -11.9%.

Consider `CN1[C@H]2CC(OC(=O)[C@@H](CO)c3ccccc3)C[C@H]1[C@H]1O[C@H]12` (stereo not given in full), for which the activation was 6.53%.

Regarding `CCC(Sc1nnc2c(n1)[nH]c1ccccc12)C(=O)N1c2ccccc2Sc2ccccc21` (stereo not given), the activation is 12.3%.

Take `CNc1nc(-c2ccc3c(N)n[nH]c3c2)cc(N2C[C@@H](C(=O)NC3CCCCC3)CC[C@@H]2C)n1`: the activation was -21.3%.

On to `C[n+]1ccccc1/C=N/O`, for which the activation is 15.3%.

In the case of `Nc1ccc([N+](=O)[O-])cc1O`, the activation is -7.53%.

Consider `CC=C1C2C=C(C)CC1(N)c1ccc(=O)[nH]c1C2` (stereo not given), for which the activation is -14.9%.

For the compound `COc1cc(/C=C/C(N)=O)cc(OC)c1OC`, the activation was -18.6%.

With `C/C(=N\O)[C@@H](C)NCC(C)(C)CN[C@H](C)/C(C)=N/O`, the activation was -12.6%.

As to `O=C(O)CCC(=O)Nc1ccc(S(=O)(=O)Nc2nccs2)cc1`, the activation is -3.95%.

`CCN(C)C(=O)Oc1cccc([C@H](C)N(C)C)c1`: the activation is 6.21% and 13.7%.

For the origin of these results see PubChem BioAssay (NCATS).
